An excerpt weighted towards active compounds, which were near 1.6% of everything screened.
KCNQ2 pot: KCNQ2 (rat) channel potentiation | O88943 | CHO-K1 KCNQ2, FluxOR thallium flux fluorescence; active compounds read high | B-score at 10 µM | 0.54% of 310,000 active | AID 2239;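 active means fluorescence ratio B-score at least 3 SD of library B-scores, with initial fluorescence B-score within 3 of them, cut at about 5.3 in these data; same plate scores as AID 2156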;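 further: B-score of peak minus minimum over baseline fluorescence ratio after K+ and Tl+ stimulus; positive B-score means potentiation of KCNQ2 with more thallium influx and brighter signal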
Target sequence (O88943 whole entry, looked up): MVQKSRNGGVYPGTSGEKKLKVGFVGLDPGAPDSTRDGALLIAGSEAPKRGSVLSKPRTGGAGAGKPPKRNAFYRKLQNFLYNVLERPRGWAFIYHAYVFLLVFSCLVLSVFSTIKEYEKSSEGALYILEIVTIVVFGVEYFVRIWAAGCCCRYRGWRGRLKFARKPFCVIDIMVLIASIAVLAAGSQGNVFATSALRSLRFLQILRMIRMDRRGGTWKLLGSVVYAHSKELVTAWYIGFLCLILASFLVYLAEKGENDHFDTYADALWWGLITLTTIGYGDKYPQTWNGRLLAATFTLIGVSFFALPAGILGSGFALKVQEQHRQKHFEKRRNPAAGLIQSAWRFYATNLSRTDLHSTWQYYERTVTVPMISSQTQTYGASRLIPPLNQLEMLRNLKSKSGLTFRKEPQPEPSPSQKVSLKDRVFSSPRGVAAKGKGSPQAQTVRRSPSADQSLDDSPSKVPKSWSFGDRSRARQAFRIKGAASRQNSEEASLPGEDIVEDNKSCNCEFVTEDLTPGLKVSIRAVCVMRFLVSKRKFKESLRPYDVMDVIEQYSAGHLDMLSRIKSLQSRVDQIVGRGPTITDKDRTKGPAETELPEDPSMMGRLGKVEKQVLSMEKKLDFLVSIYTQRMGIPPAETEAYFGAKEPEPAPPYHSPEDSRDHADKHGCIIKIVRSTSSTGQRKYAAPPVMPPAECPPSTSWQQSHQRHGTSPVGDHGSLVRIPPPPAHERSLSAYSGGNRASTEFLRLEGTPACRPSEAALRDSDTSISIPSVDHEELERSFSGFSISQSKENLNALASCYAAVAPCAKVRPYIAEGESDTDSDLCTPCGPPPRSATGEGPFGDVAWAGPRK
KCNQ2 inh: inhibitors of rat KCNQ2 potassium channel | B-score at 10 µM | CHO-K1 KCNQ2, FluxOR thallium flux, 20 min; active compounds read low | 1.1% of 310,000 active;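 active means fluorescence ratio B-score at most minus 3 library SDs, with starting brightness B-score within 2 library SDs, cut at about -5.5 in these data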
Large screens that a line does not name were inactive.

O=C(NC(=S)Nc1nc2ccccc2s1)c1ccco1	KCNQ2 pot 8.1
N#C/C(=C/c1ccc(N2CCCCCC2)o1)c1ccc(F)cc1	KCNQ2 inh -7.01
Oc1ccccc1CNc1ccc(Br)cn1	none (no result: KCNQ2 pot)
Cc1ccc(N/C=C2\C(=O)C3(C)CCC2C3(C)C)cc1C (centres undefined)	KCNQ2 inh -6.5
O=S(=O)(/N=C(/Nc1cccc2ccccc12)c1ccccc1)c1ccc(Br)cc1	none
CCn1cnc2cc(NCc3nc4ccccc4n3C)ccc21	none (no result: KCNQ2 pot)
COc1ccc(/C=C(/C(=O)Nc2ccccc2C(=O)NC(C)C)c2ccccc2)cc1	KCNQ2 inh -7.9
CC1(C)Cc2cccc(OCC(=O)NCCOc3ccccc3)c2O1	none (no result: KCNQ2 pot)
CC1=C(C(=O)NCc2ccco2)C2(CCC(C)CC2)OC1=O (centres undefined)	none
COCn1c(-c2cccc(Br)c2)nc2ccccc21	KCNQ2 inh -5.9
CCS(=O)(=O)N1CCC2(CC1)OCCN2S(=O)(=O)c1ccc(OC)cc1	none
COCCN(C(=O)COC(=O)C(c1ccccc1)c1ccccc1)c1c(N)n(Cc2ccccc2)c(=O)[nH]c1=O	none (no result: KCNQ2 pot)
CCOC(=O)c1oc2ccccc2c1NC(=O)c1ccc(Cl)s1	KCNQ2 inh -7.6
Cc1c(C(=O)N/N=C/c2cccs2)nnn1-c1nonc1N	none
Cc1nnc(SCC(=O)Nc2ccccc2)c2ccccc12	none (no result: KCNQ2 pot)
O=C(C1CCN(Cc2nc(Cc3cccc(F)c3)no2)CC1)N1CCOCC1	none
Oc1ccccc1CNc1cccc2cccnc12	none (no result: KCNQ2 pot)
CCc1ccc(C2NC(=O)c3ccccc3O2)cc1 (centres undefined)	none (no result: KCNQ2 pot)
CCOCCc1nn2c(=O)cc(CSCC(=O)Nc3ccccc3)nc2s1	none (no result: KCNQ2 pot)
CCCNC(=O)[C@H]1N2C(=O)c3c(ccc(OC)c3OC)C2SC1(C)C (some centres undefined)	none
O[C@@H](CNC[C@H](O)c1ccccc1)c1ccccc1	none (no result: KCNQ2 pot)
CCNC(=S)/N=C(/Nc1ccc(OC)cc1)Nc1nc(C)cc(C)n1	none (no result: KCNQ2 pot)
O=C(O)COc1ccc(/C=C/c2nc(-c3ccccc3O)n[nH]2)cc1	none
Cc1ccc(NC(=O)CSc2nc3ccccc3c(=O)n2CCCN2CCCCC2)cc1Cl	KCNQ2 inh -7.9
COc1ccc2nc3oc(C(=O)N4CCN(c5cccc(C(F)(F)F)c5)CC4)cc3cc2c1	none (no result: KCNQ2 pot)
CCOc1ccc2nc(SCC(=O)N3CCCc4ccccc43)sc2c1	none (no result: KCNQ2 pot)
CCC(C(=O)N1CCN(c2cccc(Cl)c2)CC1)c1ccccc1 (centres undefined)	KCNQ2 inh -5.6
CCOc1ccc(N(C(=O)c2ccc3c(c2)OCO3)C2C=CS(=O)(=O)C2)cc1 (centres undefined)	none (no result: KCNQ2 pot)
COc1cc(-c2cc(C(=O)Nc3cccc(C(C)=O)c3)c3ccccc3n2)cc(OC)c1OC	KCNQ2 inh -5.6
Cc1cc2nnc(SCC(=O)NCc3ccco3)n2c2ccccc12	KCNQ2 pot 8.7
O=C(Oc1ccccc1)c1cccc2cccc(C(=O)Oc3ccccc3)c12	KCNQ2 inh -5.8
CCOc1ccc(C2C(C(=O)OC)=CN(C(C)c3ccccc3)C=C2C(=O)OC)cc1 (centres undefined)	KCNQ2 inh -7.4
Cc1cc(C)n(CCC(=O)N2CCc3ccccc32)n1	none (no result: KCNQ2 pot)
COc1cc(CC(NC(C)=O)C(=O)NC2CCN(S(=O)(=O)c3ccc(NC(C)=O)cc3)CC2)cc(OC)c1 (centres undefined)	none (no result: KCNQ2 pot)
CCOc1ccc(CNS(=O)(=O)c2cccs2)cc1OCC	none
Cc1ccccc1C(=O)O/N=C/c1c(N2CCOCC2)n(C)c2ccccc12	KCNQ2 inh -7.6
Cc1nn(Cc2ccccc2)c(Cl)c1C(=O)OCc1nnc(-c2ccc(Cl)cc2)o1	KCNQ2 inh -6.1
CN1/C(=C\C(=S)NC(=O)c2ccc([N+](=O)[O-])cc2)C(C)(C)c2ccccc21	none (no result: KCNQ2 pot)
COc1ccc2nc(NC(=O)Nc3cccc4ccccc34)sc2c1	none (no result: KCNQ2 pot)
COc1ccc(OC)c(-c2csc(N(CC3CCCO3)C(=O)C3CCCCC3)n2)c1 (centres undefined)	none (no result: KCNQ2 pot)
C/C(Cl)=C\Cn1c(O)c(N=NC(N)=S)c2cc(Br)ccc21	KCNQ2 pot 9.18
CC(C)Cc1nc(SCC(=O)N2CCOCC2)c2c(=O)n(C)c(=O)n(C)c2n1	none
COc1ccc(CC(=O)Nc2cccc(-c3nnc(-c4cccc(C)c4)o3)c2)cc1OC	KCNQ2 inh -7
CN(Cc1ccccc1)C1CCCN(C(=O)c2ccc(Cl)s2)C1 (centres undefined)	none (no result: KCNQ2 pot)
CCOC(=O)c1c(NC(=O)c2ccco2)sc2c1CCCC2	none
COC(=O)c1ccc(C(=O)NN)cc1	none (no result: KCNQ2 pot)
COc1ccc(C(=O)N2CCOC2CNC(=O)C(=O)NCCc2ccc(OC)c(OC)c2)cc1 (centres undefined)	none
C[C@@H]1CCC2[C@](C)(CO)[C@@H](O)CC[C@]2(C)[C@@]12C[C@](CO)(CC(=O)O)CO2 (some centres undefined)	none
Cc1sc2nc[nH]c(=O)c2c1-c1ccc(F)cc1	none
O=C(CCc1nnc(-c2ccsc2)o1)NCc1ccccc1OC(F)(F)F	KCNQ2 inh -6.34
OC1CN=C2CCCc3c2n(c2ccc(Cl)cc32)C1 (centres undefined)	none (no result: KCNQ2 pot)
O=C(O)c1ccc(Cl)c(NCc2cccs2)c1	none (no result: KCNQ2 pot)
COc1ccccc1CNC(=O)c1cc(C(=O)CC(C)C)c[nH]1	none (no result: KCNQ2 pot)
C=CCNC(=S)Nc1nc2c(cc1C(=O)OCC)CCCC2	none
Cc1nc(SCC(=O)NCc2ccco2)c2c(C)c(C)sc2n1	none (no result: KCNQ2 pot)
O=C(CSc1nnc(-c2ccc(O)cc2)n1Cc1ccccc1)NNC(=O)c1ccc(Br)cc1	none
O=C(CC1CCCCC1)Nc1ccccc1-c1ccccc1	KCNQ2 pot 6.5
Cc1cc(C)c(C)c(S(=O)(=O)NCC(=O)O)c1C	none
COC(=O)C1=C(C)NC(C)=C(C(=O)O[C@@H]2CCCN(Cc3ccccc3)C2)[C@@H]1c1cccc([N+](=O)[O-])c1	KCNQ2 inh -5.8
CCN1/C(=C\c2ccc3cc(C)ccc3[n+]2CC)Sc2cc(C)c(C)cc21	none (no result: KCNQ2 pot)
CC(Oc1ccc(Br)cc1)C(=O)Nc1ccc(S(=O)(=O)N(C)C2CCN(C)CC2)cc1 (centres undefined)	none
O=C(CCC1CCCC1)Nc1ccccc1-c1ccccc1	KCNQ2 pot 23
Clc1ccc(CSc2nncn2-c2ccc3c(c2)OCCO3)cc1	KCNQ2 inh -7.7
COc1ccc(/C=N/N2CCN(c3ccccc3OC)CC2)cc1Br	none (no result: KCNQ2 pot)
CN(C)c1cccc(/C=C(\C#N)c2ccccc2)c1	KCNQ2 inh -5.68
Cc1cc(Cl)ccc1OCC(=O)NCCCCc1ccccc1	KCNQ2 inh -6.3
COc1cccc(F)c1C(=O)NC(=O)Nc1ccc2nc(C)oc2c1	none
COc1ccc(C2CC(=O)c3cnc(NC(=O)c4cc(OC)cc(OC)c4)nc3C2)cc1 (centres undefined)	none
O=C(CCS(=O)(=O)c1ccc(Br)cc1)NCc1ccco1	none
C(=C1/CCCC2=C1Nc1ncnn1C2c1ccccc1)/c1ccccc1 (centres undefined)	KCNQ2 inh -6.5
CCN(CC)C(=O)Cn1cc(S(=O)(=O)CC(=O)NCCc2ccccc2)c2ccccc21	none (no result: KCNQ2 pot)

Screens deposited in PubChem BioAssay by Johns Hopkins Ion Channel Center.
